Assay outcomes: PubChem, National Center for Advancing Translational Sciences (NCATS)
BAZ2B block – qHTS Assay for Inhibitors of BAZ2B; Bromodomain adjacent to zinc finger domain protein 2B (Homo sapiens), Q9UIF8; AlphaScreen BAZ2B-H3K14Ac peptide displacement; Potency, µM (top dose mostly 114 µM), inactives show at the top dose activity change, negative = inhibition, actives largely listed as inhibitors; 360,000 tested, 4.4% active; AID 504333, 2011; also: % is scaled to controls: 0 for no effect and ±100 for the full control effect; nearly all actives have a fitted effect of over 60% in size
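Complex of BAZ2B and biotin-H3K14Ac (50 nM apiece) forms over 30 min at RT, then faces library compounds up to 110 uM for another 30 min; AlphaScreen beads added, 20 min dark incubation, luminescence read.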
HP1b chromo inh – HTS for Inhibitors of HP1-beta Chromodomain Interactions with Methylated Histone Tails. Chromobox protein homolog 1 (Homo sapiens), P83916. AlphaScreen HP1-beta / biotin-H3K9me3 peptide binding. Potency, µM (doses to about 114 µM), for inactives: at the top dose activity change, negative = inhibition, hits mostly inhibitors. 390,000 tested, 0.56% active. AID 540317, 2011; also: nearly all actives have a fitted effect of over 70% in size
Target sequence (P83916 whole entry, looked up): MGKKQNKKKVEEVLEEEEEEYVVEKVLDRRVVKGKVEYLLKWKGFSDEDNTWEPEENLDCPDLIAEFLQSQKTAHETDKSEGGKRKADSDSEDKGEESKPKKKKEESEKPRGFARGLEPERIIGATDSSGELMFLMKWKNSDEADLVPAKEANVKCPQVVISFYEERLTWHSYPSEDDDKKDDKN
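HP1-beta protein (50 nM final) preincubated 30 min at room temperature with biotinylated H3(1-18)K9me3 peptide (50 nM) in PBS pH 7.4, 0.01% Tween-20, then compound added for 30 min. AlphaScreen streptavidin donor/nickel chelate acceptor beads (10 ug/mL final), 30 min dark, luminescence read.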
L3MBTL1 inh – qHTS Assay for the Inhibitors of L3MBTL1. Lethal(3)malignant brain tumor-like protein 1 (Homo sapiens), Q9Y468. AlphaScreen L3MBTL1–H3K9me1 peptide binding. Potency, µM (titrated, usually from 57.1 µM), for inactives: at the top dose activity, negative = inhibition, actives largely listed as inhibitors. 230,000 tested, 0.66% active. AID 485360, 2010; also: % is scaled to controls: 0 for no effect and ±100 for the full control effect; nearly all actives have a fitted effect of over 60% in size
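L3MBTL1 50 nM + b-AHA-H3(1-15)K9me1 75 nM, 30 min RT; compound added, 30 min RT; streptavidin donor/Ni-chelate acceptor beads 10 ug/mL each final, 30 min RT dark; AlphaScreen read.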
GLS inh – qHTS for Inhibitors of Glutaminase (GLS); GLS enzymatic activity, qHTS titration; Potency, µM (titrated, usually from 45.5 µM), inactives show top-dose activity change, negative = inhibition, usual class: inhibitors; Glutaminase kidney isoform, mitochondrial (Homo sapiens), O94925; 410,000 tested, 0.21% active; also: % is scaled to controls: 0 for no effect and ±100 for the full control effect
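Two-point fluorescence kinetic (t0, 30 min RT) for hKGA; glutamate detected via glutamate oxidase–HRP–Amplex Red. Substrate: 1 mM L-glutamine solution; buffer 45 mM KH2PO4, pH 8.2.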
G9a block – qHTS Assay for Inhibitors of Histone Lysine Methyltransferase G9a. G9a H3K9 monomethylation, AlphaScreen, 2 h. Potency, µM (top dose mostly 102 µM), for inactives: at the highest dose activity, negative = inhibition, usual class: inhibitors. 350,000 tested, 8.8% active. Histone-lysine N-methyltransferase EHMT2 (Homo sapiens), Q96KQ7; also: % is scaled to controls: 0 for no effect and ±100 for the full control effect; nearly all actives have a fitted effect of over 75% in size
Target sequence (Q96KQ7 913-1193 limits assumed): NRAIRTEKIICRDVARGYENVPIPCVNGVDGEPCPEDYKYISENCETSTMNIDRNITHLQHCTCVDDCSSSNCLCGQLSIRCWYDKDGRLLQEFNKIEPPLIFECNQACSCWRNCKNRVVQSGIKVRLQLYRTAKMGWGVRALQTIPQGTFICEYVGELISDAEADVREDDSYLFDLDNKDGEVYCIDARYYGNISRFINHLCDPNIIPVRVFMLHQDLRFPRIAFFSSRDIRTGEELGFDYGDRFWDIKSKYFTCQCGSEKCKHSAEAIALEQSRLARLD
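Enzyme 20 nM + cpd, 15 min RT; add b-H3K9 pep 500 nM / SAM 20 uM; 2 h RT; anti-H3K9me1 Ab 0.5 ug/mL + SA donor / anti-rabbit acceptor beads 20 ug/mL each, 10 min; AlphaScreen read.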
JMJD2A Tudor – qHTS Assay for Inhibitors of JMJD2A-Tudor Domain | Potency, µM (series often up to 114 µM), for the others: top-dose activity change, negative = inhibition, actives largely listed as inhibitors | 390,000 tested, 4.4% active | AID 504339, 2011 | AlphaScreen JMJD2A-Tudor / H3K4me3 peptide binding | Lysine-specific demethylase 4A (Homo sapiens), O75164; also: % is scaled to controls: 0 for no effect and ±100 for the full control effect; nearly all actives have a fitted effect of over 50% in size
Starred values were filed as active, the others as inactive; ? = inconclusive; · = not tested or not shown; [ ] = dose if it differs, or a comment. Shown are actives, neighbours in structure and some others; about 10% of the full set was active somewhere. Calls follow the shape of the dose curve; as a rule, active = well fitted curve in the direction sought with a large enough effect; inconclusive = small, poorly fitted or top-dose-only effect, or another doubt; inactive = no such curve, though single readings can be large; an effect the other way counts as inactive or inconclusive. Potency is read from the fitted curve at half-maximal effect.

SMILES | BAZ2B block | HP1b chromo inh | L3MBTL1 inh | GLS inh | G9a block | JMJD2A Tudor
OCCCc1n[nH]c(=S)n1-c1ccccc1 | -28% | 40% | -8% | -1% | ? | 1%
CCn1cc(S(=O)(=O)c2ccc(C)cc2)c(=O)c2cc(F)c(N3CCCCCC3)cc21 | 1% | 64% | · | -5% | 0%[59 µM] | 3%
COc1ccc(C(=O)N/N=C/c2ccc(N3CCOCC3)s2)cc1OC | -2% | 26% | -1% | 31% | 44%[12.7 µM] | -20%
O=C(/C=C/c1ccc(-c2ccccc2[N+](=O)[O-])o1)c1ccc(Br)cc1 | 28µM* | -36% | -27% | -7% | 25µM* | ?
CN1CCN(CCCN2c3ccccc3Sc3ccc(S(=O)(=O)N(C)C)cc32)CC1 | ? | 38% | -1% | 12% | 10µM* | -4%
c1cnc(N2CCN(Cc3ccc4c(c3)OCO4)CC2)nc1 | -17% | 22% | -2% | 14% | 1%[59 µM] | -17%
COc1cc(/C=N/Nc2nn3cnnc3c3ccccc23)ccc1O | ? | 25% | 13% | 46% | 79µM* | -26%
COc1ccc(CCNC(=O)CCCn2c(=O)c3ccccc3n(CC(=O)Nc3ccccc3C)c2=O)cc1OC | 3% | 7% | · | -5% | 1%[59 µM] | -13%
O=C(/C=C/c1ccccc1)OCc1ccccc1 | · | · | · | 0% | 182%[59 µM] | ·
COCCNCC(=O)N1c2ccccc2Sc2ccccc21 | ? | -20% | -1% | -2% | ? | ?
C=CCNC(=O)c1onc(CSc2nc3ccccc3[nH]2)c1C(=O)NCC=C | ? | 13% | -3% | 5% | 56µM* | -26%
C=C1C(=O)OC2CC1C(OC(C)=O)CC(C)=CCCC(C)=CCC[C@@]2(C)O (stereo partly specified) | · | · | · | · | -3%[2.33 µM] | ·
Nc1ccccc1Nc1cc(-c2ccccc2)[nH]n1 | 40µM* | ? | -21% | ? | 40µM* | 50µM*
Cc1ccccc1Nc1c(-c2ccccn2)nc2ccccn12 | 10µM* | -5% | · | 6% | 40µM* | 50µM*
O=C(CNc1ccc(Cl)cc1)c1ccc(Br)cc1 | -8% | 45% | 8% | -13% | -45% | 0%
Cc1nnc(SCc2ccc(F)cc2)s1 | 15% | 45% | 5% | -7% | -1%[12.7 µM] | 8%
Cc1n[nH]c(=S)n(NC(=O)CC(=O)Nn2c(=S)[nH]nc(C)c2=O)c1=O | 40µM* | 42% | ? | ? | 0% | 79µM*
CCOc1ccc(NC(=O)Nc2cccn(Cc3ccccc3)c2=O)cc1 | 40µM* | -16% | -15% | 1% | · | ?
Cc1cc(C)c(C)c(SCC(=O)Nc2oc(C)c3c(C)n[nH]c(=O)c23)c1C | 4% | 12% | 0% | -3% | 4µM* | -21%
COc1cccc(CN(Cc2cccnc2)S(=O)(=O)c2ccc(-n3cnnn3)c(C)c2)c1 | 79µM* | 12% | -5% | -12% | ? | 89µM*
O=C(Cn1ncc2c3ccccc3n(Cc3cccc(Cl)c3)c2c1=O)N1CCCCCC1 | -18% | 14% | · | -3% | -23%[59 µM] | -34%
COC(=O)C1=C(C)N(C)C(=O)/C1=C\c1ccco1 | ? | -7% | -7% | -3% | -8%[59 µM] | -22%
COc1ccc(/C=N/N2CCN(C3c4ccccc4-c4ccccc43)CC2)cc1OC | -35% | 9% | -8% | 14% | 8%[59 µM] | -22%
Cc1ccc(C(=O)N/C(=C\c2ccccc2)C(=O)NCc2ccncc2)cc1 | 50µM* | 10% | -8% | -17% | -7%[0.0925 µM] | -4%
COc1cc(/C=N/N2CCN(C3c4ccccc4-c4ccccc43)CC2)cc(OC)c1O | 11µM* | -11% | -9% | 13% | 1.6µM* | ?
Cc1nc(C)c(CCNS(=O)(=O)c2ccc(C)c(C)c2)s1 | 1% | 29%[57 µM] | · | 1% | 0%[59 µM] | -10%
CCOc1ccc(C(=O)NCCn2cc(SCC(=O)Nc3ccccc3)c3ccccc32)cc1 | -25% | 11% | · | 12% | -34%[59 µM] | -19%
N#Cc1c(SCC(=O)Nc2cccc(C(F)(F)F)c2)sc2c(O)cc(=O)[nH]c12 | ? | -7% | · | -22% | 45µM* | -29%
Cc1cccc(C)c1NC(=O)CN(C)S(=O)(=O)c1ccc2[nH]c3c(c2c1)CCCC3 | 40µM* | -8% | · | 6% | 14µM* | ?
